In PubChem BioAssay (NCI):
This is part of a sample that, as a whole, favours compounds with a hit. Of some 83,000 tested, about 20% had one in any assay.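 In brief: 96-well plates, 48 h treatment, single concentration, percent growth endpoint.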 The source made the active and inactive calls. Rule for the calls: active = growth percent below 10; inactive = the rest.

Legend:
Assay in all cases: NCI-60 one-dose screen, 48 h (100 = growth as untreated, 0 = no growth, -100 = all killed)
[1] = system: SK-MEL-2 melanoma; conditions: 10 µM unless noted
[2] = system: EKVX NSCLC; conditions: 10 µM unless noted
[3] = system: SN12C renal; conditions: 10 µM unless noted
[4] = system: UO-31 renal; conditions: 10 µM unless noted
[5] = system: TK-10 renal; conditions: 10 µM unless noted
[6] = system: ACHN renal; conditions: 10 µM unless noted
[7] = system: A498 renal; conditions: 10 µM
[8] = system: HL-60(TB) leukemia; conditions: 10 µM unless noted
[9] = system: CCRF-CEM leukemia; conditions: 10 µM unless noted
[10] = system: MOLT-4 leukemia; conditions: 10 µM unless noted
[11] = system: SR leukemia; conditions: 10 µM unless noted
[12] = system: RPMI-8226 leukemia; conditions: 10 µM unless noted
[13] = system: OVCAR-8 ovarian; conditions: 10 µM unless noted
[14] = system: OVCAR-5 ovarian; conditions: 10 µM unless noted
[15] = system: OVCAR-4 ovarian; conditions: 10 µM unless noted
[16] = system: SK-OV-3 ovarian; conditions: 10 µM unless noted
[17] = system: IGROV1 ovarian; conditions: 10 µM unless noted
[18] = system: OVCAR-3 ovarian; conditions: 10 µM unless noted
[19] = system: HS 578T breast; conditions: 10 µM unless noted

Measured: growth

COc1ccc2c(c1)c(-c1nc(-c3c[nH]c4ncccc34)cs1)cn2CCN1CCOCC1
inactive: [1] 61.3% | [2] 37.1% | [3] 43.6% | [4] 15.4% | [5] 42.3% | [6] 36.5% | [7] 71.7% | [8] 61% | [9] 41.6% | [10] 45.7% | [11] 45.5% | [12] 22.3% | [13] 37.9% | [14] 82.9% | [15] 28% | [16] 67.9% | [17] 27.7% | [18] 59% | [19] 37.5%

COC(=O)[C@@H](C)C[C@H](Cc1ccccc1)NC(=O)c1cccc([C@@H](C[C@H](C(C)C)N(C)C(=O)[C@@H](NC(=O)[C@H]2CCCCN2C)C(C)C)OC(C)=O)n1
active: [7] -0.869% | [8] -28.6% | [9] 7.41% | [11] 8.11% | [18] -31.3%
inactive: [1] 26.4% | [2] 34.3% | [3] 17.1% | [4] 41.8% | [5] 58.7% | [6] 30.4% | [10] 11.5% | [12] 22.4% | [13] 11.4% | [14] 35.6% | [15] 38.9% | [16] 28.7% | [17] 26.8% | [19] 26.3%

Cn1cc(-c2csc(-c3cn(CCCCN4CCCCC4)c4ccc(F)cc34)n2)c2cccnc21
active: [8] -0.887% | [9] -60.5% | [10] -62% | [11] -44.9% | [12] 1.18%
inactive: [1] 97.4% | [2] 89% | [3] 75.7% | [4] 20.6% | [5] 106% | [6] 54.6% | [7] 81.5% | [13] 91.8% | [14] 103% | [15] 87% | [16] 100% | [17] 71.7% | [18] 87.7% | [19] 67.9%

CC[C@H](NC(=O)[C@H]1CCCCN1C)C(=O)N(C)[C@H](C[C@@H](OC(C)=O)c1nc(C(=O)N[C@@H](Cc2ccccc2)C[C@H](C)C(=O)O)cs1)C(C)C
active: [7] -8.18% | [8] -21.5% | [9] 1.98% | [11] 6.46% | [13] 9.15% | [18] -6.57%
inactive: [1] 36.8% | [2] 40.6% | [3] 17.1% | [4] 41.7% | [5] 69% | [6] 34.4% | [10] 10.2% | [12] 15.5% | [14] 37.5% | [15] 43.5% | [16] 25.8% | [17] 25.3% | [19] 11.4%

COC(=O)[C@@]1(C)CC[C@]2(C)CC[C@]3(C)C4=CC=C5C(=CC(=O)C(O)=C5C)[C@]4(C)CC[C@@]3(C)[C@@H]2C1
active: [1] -87.6% | [2] -77.8% | [3] -88.2% | [4] -99.4% | [5] -95.7% | [6] -100% | [7] -97.9% | [8] -53.1% | [9] -41.2% | [10] -43.3% | [11] -46.7% | [12] -26.7% | [13] -72.9% | [14] -93.1% | [15] -95% | [16] -97.6% | [17] -77.4% | [18] -92.1% | [19] -41.6%

CCCCCCCCCCCCNC(c1ccccc1)C(O)c1ccccc1 (stereo not given)
inactive: [1] 92.8% | [2] 92.6% | [3] 68.5% | [4] 72% | [5] 98.8% | [6] 67.4% | [7] 116% | [8] 66.8% | [9] 63.1% | [10] 61.7% | [12] 18.3% | [13] 67.9% | [14] 92.9% | [15] 10.5% | [16] 95.8% | [17] 53.7% | [18] 83.8% | [19] 106%
active: [11] -14.3%

CCOC(=O)[C@@H](C)C[C@H](Cc1ccccc1)NC(=O)c1csc([C@@H](C[C@H](C(C)C)N(C)C(=O)[C@@H](NC(=O)[C@H]2CCCCN2C)C(C)(C)C)OC(C)=O)n1
active: [1] 1.39% | [7] -11.4% | [8] -33.2% | [9] 1.8% | [10] 7.61% | [11] 3.63% | [13] 6.71% | [18] -6.79% | [19] 6.42%
inactive: [2] 31.5% | [3] 13.3% | [4] 20.6% | [5] 49.2% | [6] 17.1% | [12] 11.9% | [14] 32.3% | [15] 42.7% | [16] 13.2% | [17] 18.1%

CC[C@H](C)[C@@H]([C@@H](CC(=O)N1CCC[C@H]1[C@H](OC)[C@@H](C)C(=O)N[C@H](C)[C@@H](O)c1ccccc1)OC)N(C)C(=O)[C@@H](NC(=O)[C@@H](NC)C(C)C)C(C)C
inactive: [1] 41.8% | [2] 41.7% | [3] 36.7% | [4] 40.6% | [5] 47.2% | [6] 29.3% | [9] 20.8% | [10] 18.3% | [11] 13.8% | [12] 26.5% | [13] 21% | [14] 60.9% | [15] 36.2% | [16] 14.1% | [17] 18.1% | [19] 28.9%
active: [7] -11.7% | [8] -20.2% | [18] -13.9%

CC1=C2[C@@H](CC1)[C@]1(C)O[C@@](C(C)C)(C[C@H]1O)[C@H]2OC(=O)C1CC1c1ccccc1 (stereo not given in full)
inactive: [1] 87.7% | [2] 88% | [3] 91.7% | [4] 74.7% | [5] 104% | [6] 84.2% | [7] 72.7% | [8] 80.5% | [9] 74.9% | [10] 63.4% | [11] 92.4% | [12] 58.2% | [13] 71.8% | [14] 97.5% | [15] 91.8% | [16] 90.6% | [17] 96.2% | [18] 100% | [19] 95.5%

c1cnc2[nH]cc(-c3csc(-c4cn(CCCCN5CCCCC5)c5ccccc45)n3)c2c1
inactive: [1] 97.6% | [2] 83.1% | [3] 75.2% | [4] 49.2% | [5] 124% | [6] 98.5% | [7] 95.7% | [8] 47.9% | [9] 62.9% | [10] 56.4% | [12] 52.5% | [13] 87.3% | [14] 96.3% | [15] 83.8% | [16] 109% | [17] 44.9% | [18] 90.5% | [19] 84.3%
active: [11] -23.5%

COC(=O)CC12CC(NC(=O)c3csc([C@@H](C[C@H](C(C)C)N(C)C(=O)[C@@H](NC(=O)[C@H]4CCCCN4C)C(C)C)OC(C)=O)n3)(C1)C2
inactive: [1] 51.6% | [2] 38.6% | [3] 25.4% | [4] 55.2% | [5] 50.5% | [6] 17.2% | [9] 13.6% | [10] 16.5% | [11] 20.1% | [12] 24.4% | [13] 30.5% | [14] 42.9% | [15] 56.1% | [16] 18.4% | [17] 26.3% | [19] 45%
active: [7] 5.32% | [8] -29.6% | [18] -34.3%

CCCCN1CCCC[C@@H]1C(=O)N[C@H](C(=O)N(C)[C@H](CCc1nc(C(=O)N[C@@H](Cc2ccccc2)C[C@H](C)C(=O)OC)cs1)C(C)C)[C@@H](C)CC
inactive: [1] 24.8% | [2] 61.2% | [3] 77.6% | [4] 48% | [5] 69.2% | [6] 52.2% | [7] 32.9% | [8] 27.5% | [9] 61.6% | [10] 34.7% | [12] 28.6% | [13] 80.9% | [14] 101% | [15] 56.9% | [16] 49.9% | [17] 48.9% | [18] 13.8% | [19] 76%
active: [11] 8%

CC[C@H](C)[C@H](NC(=O)[C@H]1CCCCN1C)C(=O)N(C)[C@H](C[C@@H](O)c1nc(C(=O)N[C@@H](Cc2ccccc2)C[C@H](C)C(=O)O)cs1)C(C)C
inactive: [1] 41.3% | [2] 91.5% | [3] 90.5% | [4] 84.1% | [5] 91.9% | [6] 106% | [7] 76.2% | [9] 43.5% | [10] 79% | [11] 29.2% | [12] 59.8% | [13] 93.5% | [14] 101% | [15] 98% | [16] 97% | [17] 76.6% | [18] 63.2% | [19] 75.7%
active: [8] 8.99%

Cc1ccc(Nc2nc3c(s2)C2=CC[C@@H]4[C@H](CC[C@]5(C)C(=O)CC[C@@H]45)[C@@]2(C)CC3)cc1
active: [9] 7.68% | [12] -15.8%
inactive: [1] 46.3% | [2] 56.7% | [3] 60% | [4] 48.3% | [5] 53.5% | [6] 20.1% | [7] 51.3% | [8] 34% | [11] 12.9% | [13] 58.4% | [14] 72.4% | [15] 44.8% | [16] 36.6% | [17] 65% | [18] 16.7% | [19] 28.1%

O=[N+]([O-])c1cc(I)cc([N+](=O)[O-])c1
inactive: [1] 96.8% | [2] 99.9% | [3] 103% | [4] 108% | [5] 117% | [6] 121% | [7] 111% | [8] 125% | [9] 100% | [10] 97.1% | [11] 104% | [12] 101% | [13] 108% | [14] 119% | [16] 125% | [17] 108% | [18] 107% | [19] 122%

Clc1ccc2nnnn2n1
inactive: [2] 90% | [3] 51.2% | [5] 37.5% | [6] 43% | [7] 78.7% | [9] 19.6% | [10] 17.3% | [13] 74.1% | [14] 67.1% | [15] 37.8% | [16] 92% | [19] 89.6%
active: [1] -12.1% | [4] 5.04% | [8] -25.8% | [12] 5.38% | [18] -3.95%
